# Reference: paper PMC7862700, “An all-to-all approach to the identification of sequence-specific readers for epigenetic DNA modifications on cytosine”
# Tests used:
# Test in all cases: DAPPL (digital affinity profiling via proximity ligation, sequencing); 10 mM Tris-HCl pH 7.5, 50 mM NaCl, 1 mM DTT, 4% glycerol, room temperature, 30 min; GST-TFs on glutathione beads, 16-mer random dsDNA library, 0.1% formaldehyde crosslink after washing; high values mean tight binding
# FLI1 = target: T1, FLI1 (Homo sapiens, UniProt Q01543 1-452); conditions: protein: recombinant; tags: N-terminal GST; dsDNA, one strand shown
# T1 sequence: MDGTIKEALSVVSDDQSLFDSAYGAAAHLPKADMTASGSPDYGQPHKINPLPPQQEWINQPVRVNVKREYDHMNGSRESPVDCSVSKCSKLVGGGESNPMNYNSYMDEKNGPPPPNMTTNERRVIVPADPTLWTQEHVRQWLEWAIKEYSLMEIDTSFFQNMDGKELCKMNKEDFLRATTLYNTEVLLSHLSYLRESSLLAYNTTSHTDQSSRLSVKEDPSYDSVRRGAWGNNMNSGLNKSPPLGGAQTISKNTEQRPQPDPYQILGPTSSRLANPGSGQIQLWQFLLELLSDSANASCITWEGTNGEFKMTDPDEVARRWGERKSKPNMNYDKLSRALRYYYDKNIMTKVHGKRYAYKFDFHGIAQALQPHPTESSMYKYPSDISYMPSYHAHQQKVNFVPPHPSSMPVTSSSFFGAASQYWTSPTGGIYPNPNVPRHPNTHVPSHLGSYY
# Summary of the method: (§1)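 Pools of DNA-barcoded human transcription factors, expressed in yeast as GST fusions on glutathione beads and combined with a tag-only sample, were incubated with 200 nmole of a 16-mer random double-stranded DNA library. Incubation took 30 min at room temperature in Tris/NaCl/DTT/glycerol buffer and was followed by washing, 0.1% formaldehyde crosslinking, proximity ligation (BsaI/T4 ligase, 1 h, 37 °C), PCR amplification and sequencing on an Illumina NextSeq500. Binding signal is the ratio of a hexamer's read frequency for a factor to its frequency for the tag-only sample.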
# ELK1 = target: T2, ELK1 (Homo sapiens, UniProt P19419 1-428); conditions: protein: recombinant; tags: N-terminal GST; dsDNA, one strand shown
# T2 sequence: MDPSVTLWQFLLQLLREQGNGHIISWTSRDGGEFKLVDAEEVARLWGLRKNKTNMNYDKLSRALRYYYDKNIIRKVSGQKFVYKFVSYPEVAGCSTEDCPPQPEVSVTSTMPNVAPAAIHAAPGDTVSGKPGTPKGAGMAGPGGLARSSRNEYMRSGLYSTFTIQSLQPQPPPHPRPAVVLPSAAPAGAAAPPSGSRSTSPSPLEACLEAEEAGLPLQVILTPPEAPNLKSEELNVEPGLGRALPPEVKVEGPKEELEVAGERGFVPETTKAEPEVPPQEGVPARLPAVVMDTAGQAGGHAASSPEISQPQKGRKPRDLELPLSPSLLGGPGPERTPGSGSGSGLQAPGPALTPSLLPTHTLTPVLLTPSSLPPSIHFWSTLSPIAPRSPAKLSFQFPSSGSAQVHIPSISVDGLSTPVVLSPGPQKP
# Summary of the method: as §1
# GABPA = target: T3, GABPA (Homo sapiens, UniProt Q06546 1-454); conditions: protein: recombinant; tags: N-terminal GST; dsDNA, one strand shown
# T3 sequence: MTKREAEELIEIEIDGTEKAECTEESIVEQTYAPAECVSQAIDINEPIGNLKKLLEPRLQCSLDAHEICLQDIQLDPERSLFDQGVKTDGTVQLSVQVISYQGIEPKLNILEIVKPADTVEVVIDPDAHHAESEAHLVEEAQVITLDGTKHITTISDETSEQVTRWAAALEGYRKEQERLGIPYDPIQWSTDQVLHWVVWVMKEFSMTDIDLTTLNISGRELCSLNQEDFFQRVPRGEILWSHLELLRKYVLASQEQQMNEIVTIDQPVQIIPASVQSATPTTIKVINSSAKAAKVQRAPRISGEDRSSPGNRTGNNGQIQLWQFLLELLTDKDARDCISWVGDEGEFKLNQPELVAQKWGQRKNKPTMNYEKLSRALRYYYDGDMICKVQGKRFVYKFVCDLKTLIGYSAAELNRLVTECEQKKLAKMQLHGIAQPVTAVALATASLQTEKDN
# Summary of the method: as §1
# ERG = target: T4, ERG (Homo sapiens, UniProt P11308 1-479); conditions: protein: recombinant; tags: N-terminal GST; dsDNA, one strand shown
# T4 sequence: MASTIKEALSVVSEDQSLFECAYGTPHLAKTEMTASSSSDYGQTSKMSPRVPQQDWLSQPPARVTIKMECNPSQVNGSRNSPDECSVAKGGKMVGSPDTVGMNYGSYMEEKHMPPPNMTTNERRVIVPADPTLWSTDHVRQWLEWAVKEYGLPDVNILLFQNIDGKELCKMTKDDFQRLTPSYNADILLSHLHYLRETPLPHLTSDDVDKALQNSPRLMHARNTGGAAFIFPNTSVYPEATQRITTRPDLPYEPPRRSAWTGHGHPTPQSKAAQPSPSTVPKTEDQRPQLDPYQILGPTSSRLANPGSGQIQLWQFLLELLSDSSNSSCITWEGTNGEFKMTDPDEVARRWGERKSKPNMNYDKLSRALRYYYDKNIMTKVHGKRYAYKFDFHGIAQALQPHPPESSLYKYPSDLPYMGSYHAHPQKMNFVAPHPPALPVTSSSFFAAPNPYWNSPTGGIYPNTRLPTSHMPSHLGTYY
# Summary of the method: as §1
# ELF1 = ELF1 (Homo sapiens, UniProt P32519 1-619); conditions: protein: recombinant; tags: N-terminal GST; dsDNA, one strand shown
# Summary of the method: as §1
# EHF = target: T5, EHF (Homo sapiens, UniProt Q9NZC4 1-300); conditions: protein: recombinant; tags: N-terminal GST; dsDNA, one strand shown
# T5 sequence: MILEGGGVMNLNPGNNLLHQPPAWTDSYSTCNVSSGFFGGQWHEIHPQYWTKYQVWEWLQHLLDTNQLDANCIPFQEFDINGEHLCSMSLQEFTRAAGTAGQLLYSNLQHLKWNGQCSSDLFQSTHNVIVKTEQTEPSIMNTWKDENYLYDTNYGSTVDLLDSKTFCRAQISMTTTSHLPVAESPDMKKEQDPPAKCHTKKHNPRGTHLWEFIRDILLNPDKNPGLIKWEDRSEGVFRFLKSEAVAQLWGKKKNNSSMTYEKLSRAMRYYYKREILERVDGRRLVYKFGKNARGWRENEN
# Summary of the method: as §1
# SPI1 = SPI1 (Homo sapiens, UniProt P17947 1-270); conditions: protein: recombinant; tags: N-terminal GST; dsDNA, one strand shown
# Summary of the method: as §1
# SPIB = SPIB (Homo sapiens, UniProt Q01892 1-262); conditions: protein: recombinant; tags: N-terminal GST; dsDNA, one strand shown
# Summary of the method: as §1
# ELK3 = target: T6, ELK3 (Homo sapiens, UniProt P41970 1-407); conditions: protein: recombinant; tags: N-terminal GST; dsDNA, one strand shown
# T6 sequence: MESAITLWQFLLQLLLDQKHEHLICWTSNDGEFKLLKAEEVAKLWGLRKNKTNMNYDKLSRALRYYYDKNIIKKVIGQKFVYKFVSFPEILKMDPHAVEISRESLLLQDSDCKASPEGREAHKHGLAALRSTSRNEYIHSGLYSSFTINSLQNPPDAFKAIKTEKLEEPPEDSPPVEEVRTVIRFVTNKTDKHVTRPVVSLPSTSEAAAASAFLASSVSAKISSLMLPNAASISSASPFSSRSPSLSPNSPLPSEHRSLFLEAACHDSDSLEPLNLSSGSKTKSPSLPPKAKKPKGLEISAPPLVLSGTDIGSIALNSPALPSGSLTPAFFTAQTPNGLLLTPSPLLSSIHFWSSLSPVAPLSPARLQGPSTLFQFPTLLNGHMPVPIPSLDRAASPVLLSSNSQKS
# Summary of the method: as §1
# FEV = target: T7, FEV (Homo sapiens, UniProt Q99581 1-238); conditions: protein: recombinant; tags: N-terminal GST; dsDNA, one strand shown
# T7 sequence: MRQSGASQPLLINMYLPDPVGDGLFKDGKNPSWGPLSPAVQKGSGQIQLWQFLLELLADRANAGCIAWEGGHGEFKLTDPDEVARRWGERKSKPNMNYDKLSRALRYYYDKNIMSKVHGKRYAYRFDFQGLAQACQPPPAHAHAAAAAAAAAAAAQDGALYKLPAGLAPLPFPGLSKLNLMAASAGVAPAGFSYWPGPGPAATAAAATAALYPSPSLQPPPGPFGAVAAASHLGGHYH
# Summary of the method: as §1
# ETV5 = ETV5 (Homo sapiens, UniProt P41161 1-510); conditions: protein: recombinant; tags: N-terminal GST; dsDNA, one strand shown
# Summary of the method: as §1
# HSF1 = HSF1 (Homo sapiens, UniProt Q00613 1-529); conditions: protein: recombinant; tags: N-terminal GST; chain copies: 3; dsDNA, one strand shown
# Summary of the method: as §1
# SPIC = target: T8, SPIC (Homo sapiens, UniProt Q8N5J4 1-248); conditions: protein: recombinant; tags: N-terminal GST; dsDNA, one strand shown
# T8 sequence: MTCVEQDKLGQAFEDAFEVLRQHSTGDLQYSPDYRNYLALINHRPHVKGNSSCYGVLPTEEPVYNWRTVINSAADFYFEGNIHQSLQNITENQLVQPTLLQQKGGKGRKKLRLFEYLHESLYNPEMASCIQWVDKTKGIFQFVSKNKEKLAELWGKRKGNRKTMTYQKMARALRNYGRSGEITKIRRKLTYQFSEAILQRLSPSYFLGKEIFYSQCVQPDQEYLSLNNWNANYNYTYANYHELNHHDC
# Summary of the method: as §1
# ELF4 = ELF4 (Homo sapiens, UniProt Q99607 1-663); conditions: protein: recombinant; tags: N-terminal GST; dsDNA, one strand shown
# Summary of the method: as §1
# ELK4 = target: T9, ELK4 (Homo sapiens, UniProt P28324-2 1-405); conditions: protein: recombinant; tags: N-terminal GST; dsDNA, one strand shown
# T9 sequence: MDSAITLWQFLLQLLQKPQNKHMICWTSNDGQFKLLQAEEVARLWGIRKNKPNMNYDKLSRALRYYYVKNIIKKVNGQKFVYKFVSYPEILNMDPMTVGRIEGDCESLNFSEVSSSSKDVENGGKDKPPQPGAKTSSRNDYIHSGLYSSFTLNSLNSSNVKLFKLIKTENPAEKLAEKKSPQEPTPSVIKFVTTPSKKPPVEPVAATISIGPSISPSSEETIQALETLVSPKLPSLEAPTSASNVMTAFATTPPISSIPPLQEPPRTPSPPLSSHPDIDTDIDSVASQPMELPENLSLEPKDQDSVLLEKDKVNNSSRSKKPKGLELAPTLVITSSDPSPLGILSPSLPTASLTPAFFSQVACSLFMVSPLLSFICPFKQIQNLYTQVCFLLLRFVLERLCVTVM
# Summary of the method: as §1
# ETV2 = target: T10, ETV2 (Homo sapiens, UniProt O00321 1-342); conditions: protein: recombinant; tags: N-terminal GST; dsDNA, one strand shown
# T10 sequence: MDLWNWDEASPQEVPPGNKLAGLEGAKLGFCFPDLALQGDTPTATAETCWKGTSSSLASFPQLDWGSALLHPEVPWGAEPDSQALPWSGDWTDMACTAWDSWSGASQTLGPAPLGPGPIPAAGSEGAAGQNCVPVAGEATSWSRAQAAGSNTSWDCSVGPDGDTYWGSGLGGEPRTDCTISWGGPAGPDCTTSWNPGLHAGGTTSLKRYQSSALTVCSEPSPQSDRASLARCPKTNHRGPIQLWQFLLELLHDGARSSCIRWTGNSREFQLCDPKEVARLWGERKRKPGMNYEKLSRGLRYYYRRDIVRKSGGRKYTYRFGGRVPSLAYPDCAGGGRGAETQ
# Summary of the method: as §1
# ELF3 = target: T11, ELF3 (Homo sapiens, UniProt P78545 1-371); conditions: protein: recombinant; tags: N-terminal GST; dsDNA, one strand shown
# T11 sequence: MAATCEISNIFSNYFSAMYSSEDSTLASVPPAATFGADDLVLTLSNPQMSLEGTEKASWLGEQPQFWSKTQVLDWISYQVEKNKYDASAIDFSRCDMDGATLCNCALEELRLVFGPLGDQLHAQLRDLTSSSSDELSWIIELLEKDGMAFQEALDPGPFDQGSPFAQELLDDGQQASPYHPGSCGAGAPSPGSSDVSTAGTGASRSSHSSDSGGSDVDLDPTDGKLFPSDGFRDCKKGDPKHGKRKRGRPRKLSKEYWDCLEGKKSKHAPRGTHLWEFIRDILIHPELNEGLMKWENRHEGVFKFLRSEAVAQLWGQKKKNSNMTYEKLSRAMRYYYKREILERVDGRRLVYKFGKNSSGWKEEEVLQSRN
# Summary of the method: as §1
# CRX = CRX (Homo sapiens, UniProt O43186 1-299); conditions: protein: recombinant; tags: N-terminal GST; dsDNA, one strand shown
# Summary of the method: as §1
# ETV1 = ETV1 (Homo sapiens, UniProt P50549 1-477); conditions: protein: recombinant; tags: N-terminal GST; dsDNA, one strand shown
# Summary of the method: as §1
# Chain of HSF1 (Q00613 whole entry): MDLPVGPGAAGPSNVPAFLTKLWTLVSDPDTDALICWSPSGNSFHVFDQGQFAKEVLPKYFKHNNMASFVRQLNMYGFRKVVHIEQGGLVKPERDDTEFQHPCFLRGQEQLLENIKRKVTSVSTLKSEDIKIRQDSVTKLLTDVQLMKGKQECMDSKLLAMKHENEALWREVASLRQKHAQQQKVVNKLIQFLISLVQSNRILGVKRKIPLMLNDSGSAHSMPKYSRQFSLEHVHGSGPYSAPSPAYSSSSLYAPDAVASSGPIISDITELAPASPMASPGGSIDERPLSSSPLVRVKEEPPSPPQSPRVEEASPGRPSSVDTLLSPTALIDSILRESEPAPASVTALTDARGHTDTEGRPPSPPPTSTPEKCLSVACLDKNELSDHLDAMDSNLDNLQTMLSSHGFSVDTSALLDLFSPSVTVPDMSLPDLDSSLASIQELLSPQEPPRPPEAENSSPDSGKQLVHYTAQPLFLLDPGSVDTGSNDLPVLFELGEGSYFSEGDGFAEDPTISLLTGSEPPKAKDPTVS
# Chain of ELF1 (P32519 whole entry): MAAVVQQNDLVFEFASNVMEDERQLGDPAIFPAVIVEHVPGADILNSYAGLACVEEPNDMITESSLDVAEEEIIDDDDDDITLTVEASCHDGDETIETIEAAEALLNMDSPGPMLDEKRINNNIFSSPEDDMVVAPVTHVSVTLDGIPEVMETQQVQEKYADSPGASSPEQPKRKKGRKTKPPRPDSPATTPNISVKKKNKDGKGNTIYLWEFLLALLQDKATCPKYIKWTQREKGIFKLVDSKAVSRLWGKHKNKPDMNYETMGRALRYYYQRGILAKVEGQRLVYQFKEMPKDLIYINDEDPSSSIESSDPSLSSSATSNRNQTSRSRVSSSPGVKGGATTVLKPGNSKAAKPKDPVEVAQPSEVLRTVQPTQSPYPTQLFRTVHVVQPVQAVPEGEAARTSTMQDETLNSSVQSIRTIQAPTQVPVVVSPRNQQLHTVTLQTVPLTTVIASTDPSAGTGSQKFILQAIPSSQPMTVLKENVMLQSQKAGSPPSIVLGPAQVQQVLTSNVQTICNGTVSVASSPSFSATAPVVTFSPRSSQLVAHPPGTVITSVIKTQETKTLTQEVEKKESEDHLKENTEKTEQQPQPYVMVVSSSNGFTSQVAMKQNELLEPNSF
# Chain of ETV1 (P50549 whole entry): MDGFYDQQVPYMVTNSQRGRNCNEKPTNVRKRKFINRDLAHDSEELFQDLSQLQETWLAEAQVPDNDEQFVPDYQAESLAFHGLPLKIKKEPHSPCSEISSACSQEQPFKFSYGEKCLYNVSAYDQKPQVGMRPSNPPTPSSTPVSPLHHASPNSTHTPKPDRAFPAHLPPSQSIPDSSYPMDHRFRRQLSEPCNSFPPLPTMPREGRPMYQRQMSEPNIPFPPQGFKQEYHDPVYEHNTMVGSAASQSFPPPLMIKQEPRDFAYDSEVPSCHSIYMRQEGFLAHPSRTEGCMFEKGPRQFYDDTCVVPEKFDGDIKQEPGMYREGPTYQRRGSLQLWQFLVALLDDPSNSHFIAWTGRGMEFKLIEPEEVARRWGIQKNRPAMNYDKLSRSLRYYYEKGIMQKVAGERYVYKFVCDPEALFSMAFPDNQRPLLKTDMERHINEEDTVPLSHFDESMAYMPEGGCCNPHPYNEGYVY
# Chain of ELF4 (Q99607 whole entry): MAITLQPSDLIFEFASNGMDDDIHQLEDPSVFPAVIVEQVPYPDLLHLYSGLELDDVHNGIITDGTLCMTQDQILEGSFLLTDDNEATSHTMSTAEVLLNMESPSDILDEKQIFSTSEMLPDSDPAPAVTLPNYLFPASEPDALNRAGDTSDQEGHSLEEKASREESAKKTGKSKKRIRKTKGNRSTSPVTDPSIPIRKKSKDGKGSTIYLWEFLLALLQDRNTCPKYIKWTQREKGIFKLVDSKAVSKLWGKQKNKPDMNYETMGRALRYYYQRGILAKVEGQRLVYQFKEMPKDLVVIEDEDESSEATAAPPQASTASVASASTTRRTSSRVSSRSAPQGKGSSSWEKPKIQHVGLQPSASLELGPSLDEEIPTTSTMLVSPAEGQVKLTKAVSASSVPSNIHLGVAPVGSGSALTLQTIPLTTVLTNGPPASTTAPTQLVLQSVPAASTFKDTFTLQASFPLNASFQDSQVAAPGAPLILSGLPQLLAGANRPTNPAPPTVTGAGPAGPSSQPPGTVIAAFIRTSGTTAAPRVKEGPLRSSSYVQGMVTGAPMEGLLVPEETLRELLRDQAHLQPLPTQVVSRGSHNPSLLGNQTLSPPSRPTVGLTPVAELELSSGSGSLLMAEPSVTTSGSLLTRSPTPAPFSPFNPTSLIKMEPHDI
# Chain of SPIB (Q01892 whole entry): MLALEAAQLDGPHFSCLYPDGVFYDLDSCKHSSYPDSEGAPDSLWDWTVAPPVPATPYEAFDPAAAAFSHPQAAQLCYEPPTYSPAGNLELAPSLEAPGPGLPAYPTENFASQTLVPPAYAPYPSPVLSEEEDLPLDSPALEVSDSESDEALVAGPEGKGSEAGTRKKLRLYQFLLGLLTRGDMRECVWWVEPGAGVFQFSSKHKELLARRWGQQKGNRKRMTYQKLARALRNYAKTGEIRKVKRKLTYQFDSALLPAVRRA
# Chain of ETV5 (P41161 whole entry): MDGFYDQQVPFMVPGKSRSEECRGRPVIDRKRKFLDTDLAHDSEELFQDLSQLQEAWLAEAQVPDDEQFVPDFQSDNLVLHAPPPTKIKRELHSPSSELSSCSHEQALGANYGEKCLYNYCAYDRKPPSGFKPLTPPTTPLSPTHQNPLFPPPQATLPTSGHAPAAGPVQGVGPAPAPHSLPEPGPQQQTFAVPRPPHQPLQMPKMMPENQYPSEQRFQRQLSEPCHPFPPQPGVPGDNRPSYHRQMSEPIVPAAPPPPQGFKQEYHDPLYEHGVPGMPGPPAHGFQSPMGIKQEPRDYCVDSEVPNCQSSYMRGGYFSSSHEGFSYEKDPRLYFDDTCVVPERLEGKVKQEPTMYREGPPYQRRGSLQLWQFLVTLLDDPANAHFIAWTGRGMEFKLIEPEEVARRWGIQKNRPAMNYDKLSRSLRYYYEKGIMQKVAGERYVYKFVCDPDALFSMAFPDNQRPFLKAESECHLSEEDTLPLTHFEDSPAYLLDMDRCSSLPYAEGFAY
# Chain of CRX (O43186 whole entry): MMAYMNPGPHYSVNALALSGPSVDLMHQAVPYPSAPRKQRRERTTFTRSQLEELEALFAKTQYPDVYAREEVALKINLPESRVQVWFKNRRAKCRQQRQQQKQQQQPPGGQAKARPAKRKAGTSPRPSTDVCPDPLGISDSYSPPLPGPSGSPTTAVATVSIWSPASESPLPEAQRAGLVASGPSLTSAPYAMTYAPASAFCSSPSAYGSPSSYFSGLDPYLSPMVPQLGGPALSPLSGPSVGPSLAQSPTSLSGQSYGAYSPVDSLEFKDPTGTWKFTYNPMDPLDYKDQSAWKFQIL
sequence,measurement,setting,value
CCGCTC,binding signal,FLI1,"1.53 fold enrichment (6-mer frequency, TF over GST control)"
same,binding signal,ELK1,"1.52 fold enrichment (6-mer frequency, TF over GST control)"
same,binding signal,GABPA,"1.39 fold enrichment (6-mer frequency, TF over GST control)"
same,binding signal,ERG,"1.47 fold enrichment (6-mer frequency, TF over GST control)"
same,binding signal,ELF1,"1.58 fold enrichment (6-mer frequency, TF over GST control)"
same,binding signal,EHF,"1.54 fold enrichment (6-mer frequency, TF over GST control)"
same,binding signal,SPI1,"1.48 fold enrichment (6-mer frequency, TF over GST control)"
same,binding signal,SPIB,"1.59 fold enrichment (6-mer frequency, TF over GST control)"
same,binding signal,ELK3,"1.49 fold enrichment (6-mer frequency, TF over GST control)"
same,binding signal,FEV,"1.61 fold enrichment (6-mer frequency, TF over GST control)"
same,binding signal,ETV5,"1.46 fold enrichment (6-mer frequency, TF over GST control)"
same,binding signal,HSF1,"1.24 fold enrichment (6-mer frequency, TF over GST control)"
same,binding signal,SPIC,"1.53 fold enrichment (6-mer frequency, TF over GST control)"
same,binding signal,ELF4,"1.6 fold enrichment (6-mer frequency, TF over GST control)"
same,binding signal,ELK4,"1.65 fold enrichment (6-mer frequency, TF over GST control)"
same,binding signal,ETV2,"1.52 fold enrichment (6-mer frequency, TF over GST control)"
same,binding signal,ELF3,"1.54 fold enrichment (6-mer frequency, TF over GST control)"
same,binding signal,CRX,"1.21 fold enrichment (6-mer frequency, TF over GST control)"
same,binding signal,ETV1,"1.45 fold enrichment (6-mer frequency, TF over GST control)"
